Rows were chosen to be rich in hits. Some 4.1% of all compounds tested hit in one or more screens of this group.
PfHsp90 set2 – growth inhibition of yeast expressing Plasmodium Hsp90; inhibition, % at 9.4 µM; actives 0.32% (n = 310,000); S. cerevisiae expressing PfHsp90, BacTiter-Glo ATP, 48 h; yeast lacking PDR1 and PDR3 efflux regulators; AID 504621;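 active = every replicate shows inhibition above about 80%, whatever the replicate mean, limit read from the data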;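 note: 0% = DMSO neutral controls and 100% = 20 µM radicicol positive controls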
TIM10 inh – growth inhibitors of TIM10 yeast strain; inhibition, % at 10 µM; S. cerevisiae TIM10 strain growth, BacTiter-Glo luminescence, 24 h; AID 463195; actives 1.4% (n = 330,000);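 active = inhibition of 40% or more at the single tested concentration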;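 note: wild-type TIM10 isogenic control strain grown at permissive 25 °C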
NALP3 yeast inh – inhibitors of NALP3 inflammasome in yeast | Yeast reconstituted NLRP3/ASC/caspase-1, beta-gal luminescence, 24 h | inhibition, % at 10 µM | actives 0.39% (n = 330,000);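 active = inhibition of 50% or more; inactive = inhibition below 50%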;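 note: plate controls were induced DMSO wells for no effect and uninduced yeast grown without galactose for full effect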
NALP1 yeast inh – blocks the NALP1 inflammasome reconstituted in yeast | inhibition, % at 10 µM | S. cerevisiae NALP1/ASC/caspase-1 growth, X-gal OD620, 72 h | actives 0.61% (n = 280,000); in the data active = inhibition mostly above about 24%, no sharp cut-off; inactive = mostly below about 32%
tim10-1 inh – growth inhibitors of tim10-1 mutant yeast; S. cerevisiae tim10-1 ts strain growth, BacTiter-Glo, 24 h; inhibition, % at 20 µM; actives 2.2% (n = 330,000); AID 463190;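 active = inhibition of at least 40%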;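 note: mutant grown at 25 °C; 0% = DMSO wells with yeast and 100% = wells holding no yeast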
tim23-1 inh – growth inhibitors of tim23-1 mutant yeast; S. cerevisiae tim23-1 growth, BacTiter-Glo luminescence, 24 h; inhibition, % at 20 µM; actives 1.3% (n = 330,000); AID 463212;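 active = growth inhibition of the mutant yeast at or above 50%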;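 note: temperature-sensitive mutant grown at 25 °C; plate controls were DMSO-treated mutant yeast for no effect and medium wells lacking yeast for full effect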
tim10 confirm – TIM10 yeast growth inhibition, confirmed; shares compounds with TIM10 inh; S. cerevisiae tim10 strain growth, BacTiter-Glo luminescence, 24 h; inhibition, % at 10 µM; actives 63% (n = 4,600); AID 463215;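 active = inhibition of yeast growth at or above a set limit in either of two replicates at 10 µM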;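 note: this counterscreen used the strain with wild-type TIM10; 0% = yeast with DMSO and 100% = medium wells lacking yeast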
* marks the source's active call; other numbers are inactive results.

Results for O=C(Cn1cnc2ccccc2c1=O)c1ccc2c(c1)OCCO2 ?
PfHsp90 set2: -15.1; TIM10 inh: 44.6*; NALP3 yeast inh: 44.6; NALP1 yeast inh: 5.7; tim10-1 inh: 26.2; tim23-1 inh: 49.8; tim10 confirm: 34.2*

How did Cc1nn(-c2ccccc2)c2[nH]c(=O)c(CNCC3CCCO3)cc12 (stereo not given) do in these assays?
PfHsp90 set2: -11.3; TIM10 inh: 6.0; NALP3 yeast inh: 7.6; NALP1 yeast inh: 7.1; tim10-1 inh: 9.0; tim23-1 inh: -5.3

What do the screens show for `Cc1ccc(N2C(=O)c3cccc(Oc4ccc(Cl)cc4)c3C2=O)c(C)c1`?
PfHsp90 set2: -10.4; TIM10 inh: 41.7*; NALP3 yeast inh: -9.4; NALP1 yeast inh: 26.9; tim10-1 inh: 22.9; tim23-1 inh: 29.0; tim10 confirm: 23.6

Results for Cc1cc(C)c(OCC(=O)NCC2COc3ccccc3O2)c(C)c1 (stereo not given) ?
PfHsp90 set2: 6.8; TIM10 inh: 12.7; NALP3 yeast inh: 19.4; tim10-1 inh: 19.2; tim23-1 inh: 39.4

What do the screens show for `CCCCNC(=S)N/N=C/c1sccc1C`?
PfHsp90 set2: -75.2; TIM10 inh: 59.4*; NALP3 yeast inh: 38.9; NALP1 yeast inh: 8.3; tim10-1 inh: 30.8; tim23-1 inh: 43.5; tim10 confirm: 46.6*

How did O=C(Nc1ccc2c(c1)nc1n2CCOC1)c1ccccc1 do in these assays?
PfHsp90 set2: 2.6; TIM10 inh: 63.3*; NALP3 yeast inh: 10.4; NALP1 yeast inh: -10.1; tim10-1 inh: 34.7; tim23-1 inh: 44.0; tim10 confirm: 46.5*

Results for O=C(Cc1ccc(Br)cc1)NCCc1ccc(Cl)cc1Cl ?
PfHsp90 set2: -16.6; TIM10 inh: 12.0; NALP3 yeast inh: 21.3; NALP1 yeast inh: 43.0; tim10-1 inh: 9.6; tim23-1 inh: 17.7

How did N#Cc1ccc(C#Cc2ccc3oc4ccccc4c(=O)c3c2)cc1 do in these assays?
PfHsp90 set2: -15.7; TIM10 inh: -0.9; NALP3 yeast inh: 3.3; tim10-1 inh: -3.3; tim23-1 inh: -4.0

Results for COC(=O)C1=C(C)N(c2ccc(Cl)cc2)/C(=C/c2cccs2)C1=O ?
PfHsp90 set2: 1.5; TIM10 inh: 47.4*; NALP3 yeast inh: 14.3; NALP1 yeast inh: 18.2; tim10-1 inh: 31.6; tim23-1 inh: 37.4; tim10 confirm: -0.1

Results for CCN(CC)C(=O)Oc1ccc2c(=O)c(-c3ccc(OC)cc3)c(C)oc2c1 ?
TIM10 inh: 45.1*; NALP3 yeast inh: 18.9; NALP1 yeast inh: 1.8; tim10-1 inh: 36.3; tim23-1 inh: 33.5; tim10 confirm: 30.0

What do the screens show for `Cc1ccc(NC(=O)c2ccc3c(c2)OCO3)cc1Cl`?
PfHsp90 set2: -4.5; TIM10 inh: 41.8*; NALP3 yeast inh: 39.1; NALP1 yeast inh: 17.4; tim10-1 inh: -27.1; tim23-1 inh: 47.7; tim10 confirm: 34.2*

How did Cc1ccc2nc(N3CCN(Cc4ccc(F)cc4)C3=O)c(C)cc2c1 do in these assays?
PfHsp90 set2: 14.5; TIM10 inh: 46.3*; NALP3 yeast inh: 26.0; NALP1 yeast inh: 11.4; tim10-1 inh: 22.4; tim23-1 inh: 3.1; tim10 confirm: 60.1*

How did CC(C)CNC(=O)/C=C/C=C/c1ccc2c(c1)OCO2 do in these assays?
PfHsp90 set2: -7.8; TIM10 inh: -5.8; NALP3 yeast inh: 13.9; tim10-1 inh: -15.9; tim23-1 inh: 16.7

What do the screens show for `CC(C)(C)c1cc(O)c(C(C)(C)C)cc1O`?
TIM10 inh: 46.9*; NALP3 yeast inh: 1.1; tim10-1 inh: 31.5; tim23-1 inh: 45.8; tim10 confirm: 42.0*

Results for COc1cc(COC(=O)c2cnc(C)cn2)c(OC)cc1Br ?
PfHsp90 set2: 1.3; TIM10 inh: -21.7; NALP3 yeast inh: 11.5; NALP1 yeast inh: 10.0; tim10-1 inh: 2.2; tim23-1 inh: 3.7

Results for Cc1ccc(N(CC(=O)Nc2ccc(F)c(Cl)c2)S(=O)(=O)c2c(C)noc2C)cc1 ?
PfHsp90 set2: -8.1; TIM10 inh: 64.5*; NALP3 yeast inh: -22.0; NALP1 yeast inh: -5.6; tim10-1 inh: 38.3; tim23-1 inh: 18.5; tim10 confirm: 61.3*

Results for COc1ccc(C(NC(=O)c2cc(OC)ccc2OC)c2ccccc2)cc1 (stereo not given) ?
PfHsp90 set2: -27.0; TIM10 inh: -6.9; NALP3 yeast inh: 8.5; NALP1 yeast inh: 28.9; tim10-1 inh: 5.4; tim23-1 inh: 23.9

What do the screens show for `O=c1c2cc(F)ccc2sn1-c1ccc(F)cc1`?
PfHsp90 set2: 19.5; TIM10 inh: 46.6*; NALP3 yeast inh: 18.9; tim10-1 inh: 19.9; tim23-1 inh: 37.3; tim10 confirm: 56.8*

How did CCn1c(SC)nnc1C1CCCN(CC(=O)Nc2ccccc2N2CCOCC2)C1 (stereo not given) do in these assays?
PfHsp90 set2: -3.2; TIM10 inh: -4.8; NALP3 yeast inh: 13.0; NALP1 yeast inh: 2.0; tim10-1 inh: 9.8; tim23-1 inh: 7.5

What do the screens show for `O=C(O)c1ccc(S(=O)(=O)N(Cc2ccccc2)C2CCCCC2)cc1`?
PfHsp90 set2: 8.3; TIM10 inh: 0.8; NALP3 yeast inh: 6.1; NALP1 yeast inh: -11.2; tim10-1 inh: 27.8; tim23-1 inh: 28.2

Results for CCOc1ccc(S(=O)(=O)N2CCC(C(=O)NCCc3ccccc3)CC2)cc1 ?
PfHsp90 set2: 0.9; TIM10 inh: -2.7; NALP3 yeast inh: 0.1; NALP1 yeast inh: 4.0; tim10-1 inh: 12.4; tim23-1 inh: 11.5

What do the screens show for `COC(=O)c1cc(NC(=O)COC(=O)C2COc3ccccc3O2)cc(C(=O)OC)c1` (stereo not given)?
PfHsp90 set2: 4.7; TIM10 inh: 7.8; NALP3 yeast inh: 3.4; tim10-1 inh: 19.4; tim23-1 inh: 20.3

How did O=C(Nc1ccc(S(=O)(=O)N2CCc3ccccc32)cc1)c1ccc2c(c1)OCO2 do in these assays?
PfHsp90 set2: 16.3; TIM10 inh: 43.9*; NALP3 yeast inh: 13.7; NALP1 yeast inh: 36.8; tim10-1 inh: 33.4; tim23-1 inh: 27.0; tim10 confirm: 46.6*

How did CCN(CC(=O)NCc1ccc(Cl)cc1)C(=O)CCC(=O)c1ccc(F)cc1 do in these assays?
PfHsp90 set2: -28.4; TIM10 inh: 3.2; NALP3 yeast inh: 19.3; tim10-1 inh: 13.1; tim23-1 inh: 13.0

How did ClCc1nc2ccccc2c2ccccc12 do in these assays?
PfHsp90 set2: -5.9; TIM10 inh: 40.6*; NALP3 yeast inh: -0.7; NALP1 yeast inh: 14.7; tim10-1 inh: 34.1; tim23-1 inh: 47.4; tim10 confirm: 37.5*

What do the screens show for `O=C(c1ccc([N+](=O)[O-])cc1)N(Cc1ccccc1)c1ccccn1`?
PfHsp90 set2: -2.6; TIM10 inh: 12.6; NALP3 yeast inh: 12.2; NALP1 yeast inh: 6.1; tim10-1 inh: 10.5; tim23-1 inh: 11.1

Results for O=C(CSc1n[nH]c(=O)[nH]c1=O)N/N=C/c1ccccc1O ?
PfHsp90 set2: -6.4; TIM10 inh: -6.8; NALP3 yeast inh: 4.0; NALP1 yeast inh: 23.4; tim10-1 inh: 12.7; tim23-1 inh: 1.5
